TDP1 cell CPT = growth inhibition of DT40 Tdp1-/-;hTDP1 cells with camptothecin (screen for TDP1 inhibitors); actives 12% (n = 420,000); chicken DT40 Tdp1-/-;hTDP1 cells + 20 nM CPT, ATP luminescence, 48 h; Potency, µM (doses to about 46.2 µM), for inactives: at the highest dose activity change, negative = growth inhibition, most hits filed as inhibitors; AID 686979; further: potency means the concentration at half of the fitted maximal effect; nearly all actives have a fitted effect of over 55% in size
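Chicken DT40 Tdp1-/- cells complemented with human TDP1, 400 cells/well, exposed to compounds plus 20 nM camptothecin for at least 48 h at 37 C; viability read as ATP content by CellTiter-Glo luminescence.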
TDP1 inh = TDP1 (human) enzyme inhibition; Q9NUW8; recombinant TDP1, AlphaScreen DNA substrate cleavage; Potency, µM (top dose mostly 130 µM), for the others: top-dose activity change, negative = inhibition, actives largely listed as inhibitors; actives 0.28% (n = 350,000); AID 485290; further: potency means the concentration at half of the fitted maximal effect; nearly all actives have a fitted effect of over 40% in size
Target sequence (Q9NUW8 whole entry, looked up): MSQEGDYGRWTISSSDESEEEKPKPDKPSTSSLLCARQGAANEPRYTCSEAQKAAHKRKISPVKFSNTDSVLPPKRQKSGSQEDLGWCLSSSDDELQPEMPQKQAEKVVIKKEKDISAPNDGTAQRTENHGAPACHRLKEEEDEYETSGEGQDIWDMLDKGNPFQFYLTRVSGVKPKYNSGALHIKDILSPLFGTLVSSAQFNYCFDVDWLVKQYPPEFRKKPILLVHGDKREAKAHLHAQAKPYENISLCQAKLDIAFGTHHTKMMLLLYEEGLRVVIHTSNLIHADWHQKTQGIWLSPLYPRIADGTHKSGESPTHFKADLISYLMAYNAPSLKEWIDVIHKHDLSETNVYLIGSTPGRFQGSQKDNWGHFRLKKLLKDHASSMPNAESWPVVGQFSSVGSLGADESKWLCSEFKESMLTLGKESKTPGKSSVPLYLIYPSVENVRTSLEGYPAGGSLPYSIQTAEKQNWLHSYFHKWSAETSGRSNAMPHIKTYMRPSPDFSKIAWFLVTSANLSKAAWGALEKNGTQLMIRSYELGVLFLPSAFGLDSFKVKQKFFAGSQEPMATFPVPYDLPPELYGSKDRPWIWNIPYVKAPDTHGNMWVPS
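Tdp1 1 nM final; 15 min RT w/ cpd; substrate 15 nM, 5 min; beads 10 ug/ml, 10 min; AlphaScreen read. Neg ctrl: no enzyme.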
DT40 TDP1 no CPT = qHTS for Inhibitors of human tyrosyl-DNA phosphodiesterase 1 (TDP1): qHTS in cells in absence of CPT; Potency, µM (series often up to 46.2 µM), for inactives: at the top dose activity change, negative = growth inhibition, usual class: inhibitors; DT40 Tdp1-/- hTDP1 cells, no CPT, ATP luminescence, 48 h; AID 686978, 2013; actives 15% (n = 420,000); further: potency means the concentration at half of the fitted maximal effect; nearly all actives have a fitted effect of over 55% in size
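A cellular qHTS used chicken DT40 cells lacking endogenous Tdp1 but carrying stably transfected human TDP1. Compounds were applied without camptothecin, and cell growth kinetics were judged by ATP-dependent luminescence after ≥48 hr.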
Six1-Eya2 blk = inhibitors of human Six1/Eya2 interaction. Q15475+O00167. actives 0.56% (n = 360,000). AlphaScreen GST-Six1/His-Eya2 binding, biochemical; active compounds read low. activity change, % (no concentration beside the values); in the data active means activity change below about -65%; inconclusive means mostly about -30% to -63%
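Homogeneous AlphaScreen proximity assay pairing GST-Six1 with His-tagged Eya2 (added as 5X mix: 250 nM and 500 nM) in 50 mM Tris pH 8.0, 300 mM NaCl, 1 mM TCEP. Glutathione donor and nickel acceptor beads; 1 h, 37 °C, dark.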
CtBP-E1A blk = CtBP/E1A binding inhibition | AlphaScreen GST-E1A/His-CtBP binding, 1536-well; active compounds read low | activity change, % (concentration not given with the values) | actives 0.49% (n = 340,000); in the data active means activity change below about -65%; inconclusive means mostly about -30% to -63%
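In 5 uL wells, 23 nL compound meets equimolar GST-E1A and His-CtBP (5X stock 125 nM each) for 2 h, 37 °C. Beads (5X, 50 ug/mL) then 1 h, 37 °C, dark.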
IL-1B inflam inh = inflammasome signaling inhibition, IL-1 beta readout; THP-1 LPS/ATP IL-1B secretion, AlphaLISA, 16 h; active compounds read low; activity change, % at 57.5 µM; actives 4.7% (n = 360,000); AID 743279; in the data active means activity change below about -50%; inconclusive means mostly about -30% to -49%
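THP-1 cells pretreated 1 hr with compounds (up to 57.5 uM final), then stimulated with LPS (250 ng/mL final) plus ATP (1.25 mM final); secreted IL-1B measured by AlphaLISA after 16 hr, decreased signal indicating inhibition.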
* = called active by the depositor; i = inactive; u = inconclusive; x = no result shown; [ ] = remark or other dose. Hits are enriched below; roughly 18% of the tested compounds scored in any of these assays. Unless noted, the call rests on the fitted dose curve; in most records, active means well fitted curve in the direction sought with a large enough effect; inconclusive means small, poorly fitted or top-dose-only effect, or another doubt; inactive means no such curve, though single readings can be large; an effect the other way counts as inactive or inconclusive. On the % scale 0 is the no-effect control and ±100 the full control effect.

SMILES	TDP1 cell CPT	TDP1 inh	DT40 TDP1 no CPT	Six1-Eya2 blk	CtBP-E1A blk	IL-1B inflam inh
Cc1ccc(Cn2c(Sc3nnc(C)s3)nc3c2c(=O)[nH]c(=O)n3C)cc1	u	5%	23µM*	6	-4	-11
Cc1noc(C)c1COc1ccc(CC(=O)NCCc2ccccn2)cc1	-8%	x	u	-4	6	16
Cc1cccc(OCc2nc(C#N)c(N3CC(C)CC(C)C3)o2)c1 (stereo not drawn)	6.5µM*	9%	u	u	-28	-10
Oc1ccccc1/C=N/Nc1ccnc(SCc2ccccc2)n1	0.065µM*	-3%	0.082µM*	-9	6	35
CCn1c(C(=O)N2CCCC(C(=O)NCCCc3ccccc3)C2)cc2sccc21 (stereo not drawn)	21µM*	5%	u	-1	3	u
Cc1occc1-c1nc(-c2ccccn2)no1	-22%	-4%	u	-1	0	1
CC(NC(=O)CSc1ncnc2nc[nH]c12)c1ccccc1 (stereo not drawn)	-20%	-2%	-23%	6	2	33
O=C(Nc1cccc(-c2cn3ccccc3n2)c1)c1ccccc1	u	3%	u	-13	-10	-68*
O=C(CSc1nc2c(oc3ccccc32)c(=O)n1Cc1ccco1)Nc1ccccc1	-14%	4%	-19%	x	x	x
CCN(CC)CCCNC(=O)CC1Oc2ccc(C)cc2NC1=O (stereo not drawn)	-9%	-1%	-4%	-2	3	44
C=CCNC(=O)/C(C#N)=C/c1ccccc1[N+](=O)[O-]	-19%	0%	u	18	0	-62*
COc1ccc(-c2noc(N3CCC(C(=O)NCCCN4CCC(C)CC4)CC3)n2)cc1	-11%	x	u	7	7	8
COCCCNC(=O)CCCn1c(SCC(=O)c2ccc(Br)cc2)nc2c(sc3ccccc32)c1=O	u	3%	u	x	x	x
COc1cc(/C=C/C(=O)c2ccc([N+](=O)[O-])o2)ccc1O	0.92µM*	u	0.52µM*	26	3	-60*
Cc1cccc(CSc2nc3cccnc3n2Cc2ccc(C(=O)NCc3ccco3)cc2)c1	u	14%	u	x	x	x
O=C(CN1C(=O)C2(SCC(=O)N2c2cccc(F)c2)c2ccccc21)NCCc1ccccc1 (stereo not drawn)	-29%	2%	23µM*	x	x	x
O=C(N/N=C/C1=C(N2CCOCC2)C(=C\c2ccccc2)/CC1)Nc1ccccc1	12µM*	3%	8.2µM*	-6	-13	5
C/C(=N\Nc1ccc(S(=O)(=O)Nc2ccccc2)cc1[N+](=O)[O-])c1ccc(N2CCOCC2)cc1	15µM*	7%	2.6µM*	-18	x	0
Cc1cccc(Nc2nc(N)c([N+](=O)[O-])c(N3CC(C)CC(C)C3)n2)c1 (stereo not drawn)	u	8%	18µM*	-22	-19	-101*
CC(=O)N1CCc2cc(Br)cc(S(=O)(=O)CCC(=O)N3CCN(c4ccccn4)CC3)c21	-30%	-11%	-19%	-4	-1	-22
Clc1ccc(-c2nc3ccccc3[nH]2)cn1	1%	0%	-20%	-1	-1	20
COc1ccc(/C=C/c2ccc3c(Br)ccc(O)c3n2)cc1	10µM*	x	21µM*	1	-2	103
COc1ccc(C2CC(c3cccs3)=NN2C(=O)CSc2nc(=O)n3ccccc3n2)cc1 (stereo not drawn)	u	x	u	-6	0	-7
COc1ccccc1OCC(=O)NNC(=O)c1ccoc1C	15µM*	5%	u	0	-15	-9
Cc1cccc(-c2ccc([N+](=O)[O-])cc2CN2CCN(c3ncc(Cc4ccccc4)cn3)CC2)c1	5.8µM*	x	5.8µM*	-14	-14	0
SMILES	TDP1 cell CPT	TDP1 inh	DT40 TDP1 no CPT	Six1-Eya2 blk	CtBP-E1A blk	IL-1B inflam inh
Cc1nnc2c3ccccc3c(-c3ccccc3)nn12	u	x	u	-12	-11	33
CC(C)(C)c1ccc(NC(=O)C(=O)C2C(=O)Nc3ccccc32)cc1 (stereo not drawn)	u	4%	13µM*	0	x	29
O=C(CSc1nccc2ccccc12)N1CCN(Cc2ccc3c(c2)OCO3)CC1	u	x	u	-11	-20	-81*
NC(=O)CC(NC(=O)Cc1cccc2ccccc12)c1ccc(NCCN2CCCC2)c([N+](=O)[O-])c1 (stereo not drawn)	-10%	x	-1%	-7	x	7
CCOC(=O)c1c(C)[nH]c(NC(=O)NNC(=O)c2ccccc2Cl)c1C	-1%	-1%[56.1 µM]	8%	3	-5	-16
COC(=O)c1ccc(Cn2c(C)c(C(=O)NCc3ccc(C#N)cc3)sc2=O)o1	-23%	x	-9%	1	-21	-17
CC1=C(C(=O)Nc2cccc(C(=O)NC(C)c3ccccc3)c2)SCCO1 (stereo not drawn)	u	x	16µM*	14	-1	-10
CC(C)(C)N1C(=O)Cc2c1nc(N)c1c(N)nc(N3CCCCC3CO)c(C#N)c21 (stereo not drawn)	21µM*	5%	18µM*	-14	-26	-27
Cc1nc2ncnn2c(C)c1CCC(=O)NCc1ccc(Cl)cc1	3%	-5%	0%	x	x	x
COc1ccccc1NC(=O)CSc1oc(-c2ccco2)nc1S(=O)(=O)c1ccc(C)cc1	23µM*	-6%	u	x	x	x
CC12CCC(=O)N1C(C(=O)Nc1nc3ccc(Cl)cc3s1)CS2 (stereo not drawn)	4%	-4%[0.505 µM]	u	-5	-19	-84*
COc1cc(OC)c2c(-c3cccc(-c4cccc(C)c4)c3)cc(=O)oc2c1	4.1µM*	0%[56.1 µM]	3.7µM*	0	0	86
Cc1c(C(=O)N2CCN(Cc3ccccc3)CC2)sc2ncnc(N3CCOCC3)c12	u	5%	-18%	-2	1	29
COCCNC(=O)c1cccc(NC(=O)C2=C(C)OCCS2)c1	11%	x	-9%	5	7	0
O=C(C1CCC(CNS(=O)(=O)c2cccs2)CC1)N1CCN(c2ccc(F)cc2)CC1 (stereo not drawn)	u	2%	21µM*	-15	-3	u
CCOC(=O)c1c(S(=O)(=O)NCC(=O)N2CCN(c3ccccc3)CC2)c(C)n(C)c1C	7%	4%	5%	11	4	u
Cc1ccc(/C=C(\C#N)C(=O)NCC2CCCO2)o1 (stereo not drawn)	1%	3%	1%	6	2	-29
COc1ccc(C(=O)CSc2nnn(-c3cccc(NC(C)=O)c3)n2)cc1	u	3%	23µM*	-11	-8	x
